Over roughly 33,000 sequences, “E-score (-0.5 to 0.5)” has its median near -0.0034; the highest 2% begin near 0.25. What follows is part of a selection rich in the highest values, with near analogues and random picks from the rest.
target: T1, Yap3 (UniProt P38749); assay: PBM E-score (8-mer binding enrichment) (E-score (-0.5 to 0.5)); higher = stronger / more preferred TF binding; details: protein concentration: 100 nM; construct: GST-full length
T1 sequence: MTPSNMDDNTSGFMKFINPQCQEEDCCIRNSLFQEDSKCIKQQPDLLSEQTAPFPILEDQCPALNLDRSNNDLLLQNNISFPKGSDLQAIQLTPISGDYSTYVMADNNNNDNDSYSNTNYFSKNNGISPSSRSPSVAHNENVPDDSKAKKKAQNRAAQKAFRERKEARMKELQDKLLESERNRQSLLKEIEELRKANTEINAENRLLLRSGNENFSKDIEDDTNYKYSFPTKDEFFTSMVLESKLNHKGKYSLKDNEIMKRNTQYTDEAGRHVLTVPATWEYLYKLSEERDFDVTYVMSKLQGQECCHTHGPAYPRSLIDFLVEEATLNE
Summary of the method: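 Using PURExpress in vitro transcription/translation, GST-tagged yeast transcription factors were made in full-length or DNA-binding-domain form. These were applied at about 100-200 nM to double-stranded universal all-10-mer Agilent arrays, and bound protein was detected with fluorescent anti-GST. Scans were normalised with masliner before the Universal PBM Analysis Suite assigned E-scores to ungapped eight-base words pooled with their reverse complements.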

Sequence | PBM E-score
CATAATTC | 0.23
CGACCCCA | -0.16
AATTGGGG | -0.023
AATTACTA | 0.325
TTAATAAA | 0.372
AAAAGTGA | 0.132
ACATATAT | 0.123
TCAAACCA | 0.165
CGTTCATA | -0.0126
GAATAGAA | 0.125
ATAATAAA | 0.277
ATTATTAC | 0.269
AAGAAGCA | 0.119
CTGAGAAA | 0.0446
GTATCCGA | -0.0824
ATTCATTA | 0.174
TAGGAGAA | -0.178
AGAACACG | 0.0921
ACATGTAA | 0.184
TGAAAGCA | 0.254
ATGATCGA | 0.0147
CTAGAGAG | -0.139
GTGCCGCA | -0.0486
AAGTCTCC | -0.0848
CTAAATAC | 0.0333

Sequence | PBM E-score
GATTAGAA | 0.0967
ATCGCTGG | -0.223
GTTGTTAA | 0.298
GTTATTCA | 0.193
CGCTACTC | -0.112
CATTAAGA | 0.0516
CGAGTACG | -0.147
CAGAGAAA | 0.278
ATTAAATG | 0.266
ACTATTAT | 0.123
ATGTACCA | -0.0322
AAAATCCA | 0.28
TAACGCTA | 0.023
GCTCCAGC | -0.037
CTACGGAA | 0.068
AGGCTATC | -0.203
CTATGGAG | -0.0464
ATGTTGCA | 0.0661
GTTGGTAA | 0.149
CTGCATTA | -0.0676
CGTAATCA | 0.349
AATACACC | 0.272
ATATTAAC | 0.274
AAAAAAAA | 0.244
CATGACAA | 0.143

Sequence | PBM E-score
ATTACGGG | 0.0809
ATTATAAT | 0.319
ACCATATC | 0.0587
AATGCCAG | -0.00344
ATCTGCGG | -0.0331
CTGACGTA | 0.0592
CCTTACTA | 0.281
CAAATATA | 0.0799
GTTCACGA | 0.0641
ATATCAAC | 0.166
CTGAGGAA | -0.0654
GTTACGAA | 0.181
CAAGGATG | -0.0177
ATAAACAA | 0.279
CAAGTTGG | 0.106
CTCGTAAG | 0.257
AATCCCGG | -0.139
CATAACAA | 0.18
ACAAATTG | 0.173
CGGTTTTA | -0.106
ACTACGAA | 0.099
GCTACTAA | 0.138
AATAATTG | 0.203
AGAAATCA | 0.0967
ATTAGTTA | 0.291

Sequence | PBM E-score
GGCATATA | 0.268
GCCAATTA | 0.193
CGACTACA | 0.0886
AAGAACAG | 0.0639
CATGCGCA | 0.0286
TGCGACAA | -0.00108
ATTAAAAA | 0.285
AATTATGG | 0.238
AGCTTGAC | -0.0896
GATTTTCA | 0.175
AAGTCCGC | -0.104
CCTATAAC | -0.0793
ATAAGAAT | 0.207
ATTATATG | 0.221
GTTTCATA | 0.0741
AATTAATT | 0.211
GAACAAAA | 0.346
AAGTCTCA | -0.101
TTATTAAA | 0.34
CGTAATTC | 0.296
AATGCATG | 0.188
AAAGTGTC | -0.0685
ACAGAAAA | 0.198
AATAATCA | 0.11
ATTTGTAC | 0.0689

Sequence | PBM E-score
AACGCGCG | 0.265
AAATACAT | 0.154
CAAAGATA | 0.0838
GTCAGTTA | 0.113
ACCATATA | 0.285
ACCCATCT | 0.0208
GTTATTTA | 0.165
AAGCGCTC | -0.0695
ATACGTAG | 0.0583
ATTCTGGA | 0.132
CTTACTAA | 0.443
ATTTCGAA | 0.261
CGTCGCGA | 0.141
AATGAAAT | 0.21
CTCCTACC | -0.275
GTCAAGTA | -0.12
ACATATTA | 0.305
AATAACAC | 0.288
TAACACTA | 0.245
CAAACGAA | 0.0114
CATAAAAC | 0.0691
GGCCCAAA | -0.0982
ATCGATGC | 0.133
ATAATTAG | 0.347
TAATGGAA | 0.256

Sequence | PBM E-score
AATATCTG | 0.084
CTTAATTA | 0.174
CACAACTG | -0.0612
CAACATAA | 0.297
ATCAATTC | -0.0493
CGTAATTA | 0.335
AATATGAT | 0.279
CACATGTA | 0.109
ATATTTTA | 0.273
AGATGACG | 0.108
GACTCTTA | 0.141
AATATAAA | 0.282
GGTGGCGA | -0.0578
CGATGGGC | -0.18
AATTTATC | 0.325
ACAAAAAG | 0.239
GTAGATTA | 0.245
CGATGGCA | -0.145
CGACGTCA | 0.0828
AGAGTTAG | -0.0808
GACGCGCC | -0.119
AAATTACT | 0.304
AAAGGTCT | -0.0778
CATCGCAC | -0.0244
GCTAGGAC | -0.11

Sequence | PBM E-score
ACATCCAT | 0.0624
GAACCCAC | 0.028
AATATTGC | 0.202
TCGTCGAA | 0.0355
GTTTAAGA | -0.0881
CACAGGCA | 0.0714
GAATAATA | 0.292
CTTGAAAA | 0.161
AATCGAAA | 0.0602
ATTAAAGG | 0.199
CAATCAAA | 0.0584
ACATCGAT | 0.0921
CGTTAGTA | 0.241
ATGACAAG | -0.0324
AAACGGTA | 0.301
AATGCACG | -0.00779
CCTAGACC | -0.146
ACGAACCA | 0.266
ATATCATA | 0.271
ACACCATA | 0.164
CCAGTCTC | -0.22
TAAGTAGA | 0.109
GGTTTTCA | 0.0332
GAGTCATC | -0.00184
ATATAAAA | 0.249

Sequence | PBM E-score
CTAATTCA | 0.112
GCTAATGA | 0.0606
CAAAATTA | 0.163
ACCTTCAC | 0.00082
ACGAATAT | 0.212
GCATACGA | -0.062
ATACGTCA | 0.0839
AATCGCGT | 0.156
AATTAAGA | 0.154
GAGAAACA | 0.218
GATATTCA | 0.0491
CTGTGTTA | 0.162
CAGTAATC | 0.0876
GTAACAGA | 0.105
ACGATCAA | 0.0848
ACTCTAAG | -0.0616
TCTTGTAA | 0.118
AGCTGGAA | -0.178
ATCACGTC | 0.16
ACCAGGTG | -0.245
GGCGGTGA | 0.132
ATGAATGG | 0.268
GTACATTA | 0.0635
ACAATTAC | 0.203
GTCGGGTA | 0.0387

Sequence | PBM E-score
CATGCACC | -0.191
AAATAATA | 0.307
AATAGAAC | 0.16
ACAAGAAT | 0.1
AATTTTAA | 0.212
AAAGAGCA | 0.132
AAGATAAA | 0.286
CCAAATTA | 0.192
AAGTTATA | 0.175
TAGAGCTA | -0.0728
AACAGGCC | -0.258
GCCGTATA | 0.141
GCGTGGCC | -0.3
GGGCTCCA | -0.262
CACCCGAA | 0.0804
GATTAATC | 0.117
TAATTTCA | 0.309
AAGCTGAG | 0.0158
CTAAATTA | 0.212
CCTCGCAC | -0.133
ATTACGCC | 0.0197
TAAAATTA | 0.28
AGTAAACT | 0.0322
ACTAATAC | 0.288
ACAAAACG | 0.173

Sequence | PBM E-score
CGGTTGAG | -0.052
ACCCTTCT | -0.142
TAATATCA | 0.275
ACATGATC | 0.115
ATTACTGG | -0.0154
AGTGAGTG | -0.0641
GAAATTCC | 0.0452
CTCTCTAC | 0.111
GTTATATA | 0.224
AAACGGAA | 0.263
AATCCGGG | -0.242
CATAGTTA | 0.0154
ATATCAAA | 0.244
CCGCATCA | -0.0944
GGTATTTA | 0.104
GCGATTAA | 0.216
ATTTAACG | 0.204
AAGGCCAC | -0.143
GTCCGTTA | 0.107
AATACACG | 0.0582
CGACCCAG | -0.23
AATACACA | 0.131
ATTAATTG | 0.245
ACCTCTCC | -0.165
GCATAAGA | 0.0573

Sequence | PBM E-score
AAATGAAA | 0.324
ACCACAGT | 0.143
ACATAATG | 0.211
CCGGCCAG | -0.181
AACAAAAA | 0.307
ACTGCCAG | -0.0114
AGAACGAA | 0.233
CCCCAACA | -0.111
CCCCATCC | -0.233
AAAGACTG | -0.0469
AACATAAT | 0.334
AAAGGCAA | 0.254
ATAATACG | 0.292
ATTGTATG | 0.151
CGTAGATC | 0.0115
AGTTGAAC | 0.00888
GCTCGCGA | 0.109
CACAACTA | 0.262
ACGTAAAG | 0.184
GGAAAACC | -0.11
AAATTATC | 0.251
GAGAAGTA | 0.0274
AGTATATC | 0.0292
AAAGATCC | -0.0985
ACCAGGAG | -0.207

Sequence | PBM E-score
AAATTAGT | 0.283
CATTACGA | 0.149
CTCAAGAC | -0.133
ACAAGCGC | 0.0537
GTGTAAGA | -0.0287
GGCTACGA | -0.0605
CCAATTAG | 0.177
CTTGTATA | 0.127
ATTACGAA | 0.329
ACTAGTTG | -0.0214
GTAATTCA | 0.177
AAGCGTTC | -0.0829
TAACCCGA | -0.0757
GACAAGTA | -0.00588
AATCCTCC | -0.0151
GCCAAGAC | -0.195
GCTCCTAA | -0.265
ATTTATTC | 0.212
TAAAATGA | 0.23
CTACCATA | 0.152
ACCAATTG | -0.0264
GTGTGTTA | 0.259
CCAATGAG | -0.0674
CATGAACC | 0.0622
AAGCACTT | -0.0376

Sequence | PBM E-score
ATTCCTTG | -0.113
TCGCAAGA | -0.0427
ATACTAGC | 0.0285
TAGTTCCA | 0.14
ATAATTAT | 0.302
CAGGTGCG | 0.015
GACACCGA | -0.136
ATTATCAG | 0.0829
AGCTGTCG | -0.197
AGTAAATG | 0.0753
CTACATAA | -0.0287
CGAGAGGC | -0.258
ACTAATCA | 0.255
CATGTAAC | 0.0356
CCACTAGC | -0.158
ATCAGTTA | 0.272
GTATAAGA | 0.0832
ATTATTCG | 0.274
ATATTTTC | 0.261
GAAGAACA | 0.225
GTAATAGA | 0.223
GCACATAA | 0.131
CGTATCGC | 0.0192
CTCCATAA | -0.0865
ATACGGAA | 0.185

Sequence | PBM E-score
GTAATTAC | 0.306
CCTTTGTA | -0.135
AATATAAT | 0.179
GTAAAGTA | 0.251
ATAGATTA | 0.348
ATTTAAGG | 0.0621
ATATAAGA | 0.346
TCCATCCA | -0.0216
GCAAACAC | -0.0377
GATAGTAA | 0.11
ACAAAACC | 0.272
CGTGGCTC | -0.321
AATGATAC | 0.264
AGTAATTA | 0.307
CTTATATC | 0.218
AATTTGAT | 0.0887
CATAGAAA | 0.268
AAACATAA | 0.202
ACTTACGA | 0.315

From the supplement of paper PMC3334620
